Test results from PubChem BioAssay AID1159580 (chemical genetic matrix, 2015).
“And” between values parts separate entries of the source, which are not always exact repeats. Equal entries are not always repeated. The campaign covered roughly 5,500 compounds. About 2,000 (36%) were called active. About 18% were inconclusive and are not listed. Rule as the data show it: active = normalized growth mostly below about 0.91 (no sharp cut-off); inconclusive = no clear call, values can overlap the other calls; inactive = mostly above about 0.92. This is one part of the list.

Assay: chemical genetic growth profiling, strain panel (AID 1159580);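 also: tested at 20 µM; growth read once vehicle control cultures reached saturation at 30 °C; 1 = growth at the plate median or of vehicle wells; lower values mean less growth of the strain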
Conditions: S. cerevisiae deletion strains, growth OD

Measured: normalized growth

CC(C)(Oc1ccc(CCNC(=O)c2ccc(Cl)cc2)cc1)C(=O)O
inactive: locus YAL013W, strain DEP1, hits give low values 1.02 | locus YAL021C, strain ccr4, hits give low values 0.982 | locus YAL026C, strain drs2, hits give low values 0.985 | locus YAL030W, strain snc1, hits give low values 0.996 | locus YBL061C, strain skt5, hits give low values 0.999 | locus YBR009C, strain hhf1, hits give low values 0.975 | locus YBR021W, strain FUR4, hits give low values 1.02 | locus YBR023C, strain chs3, hits give low values 0.986 | locus YBR171W, strain sec66, hits give low values 0.978 | locus YBR229C, strain ROT2, hits give low values 1.01 | locus YBR231C, strain swc5, hits give low values 1.01 | locus YBR279W, strain paf1, hits give low values 0.972 | locus YCL011C, strain gbp2, hits give low values 0.982 | locus YCL016C, strain dcc1, hits give low values 0.971 | locus YCL029C, strain bik1, hits give low values 1.02 | locus YCL069W, strain vba3, hits give low values 0.988 | locus YCR088W, strain abp1, hits give low values 0.985 | locus YDL005C, strain med2, hits give low values 0.984 | locus YDL035C, strain GPR1, hits give low values 1.04 | locus YDL040C, strain nat1, hits give low values 0.995 | locus YDL074C, strain BRE1, hits give low values 1.01 | locus YDL101C, strain DUN1, hits give low values 1.01 | locus YDL134C, strain PPH21, hits give low values 1.05 | locus YDL185W, strain tfp1, hits give low values 1.02 | locus YDL192W, strain arf1, hits give low values 1.01 | locus YDR001C, strain nth1, hits give low values 0.987 | locus YDR069C, strain doa4, hits give low values 0.968 | locus YDR101C, strain arx1, hits give low values 0.995 | locus YDR137W, strain rgp1, hits give low values 0.988 | locus YDR150W, strain NUM1, hits give low values 1.01 | locus YDR159W, strain sac3, hits give low values 0.939 | locus YDR162C, strain NBP2, hits give low values 1.03 | locus YDR195W, strain ref2 0.993 | locus YDR297W, strain sur2, hits give low values 0.998 | locus YDR318W, strain mcm21, hits give low values 1.02 | locus YDR334W, strain swr1, hits give low values 0.995 | locus YDR335W, strain msn5, hits give low values 0.977 | locus YDR388W, hits give low values 1.01 | locus YDR392W, strain spt3, hits give low values 0.882 | locus YDR502C, strain sam2, hits give low values 1.02 | locus YEL003W, strain gim4, hits give low values 1.01 | locus YEL037C, strain rad23, hits give low values 0.99 | locus YEL061C, strain CIN8 (second series), hits give low values 0.997 | locus YEL061C, strain CIN8, hits give low values 1.01 | locus YER015W, strain faa2, hits give low values 0.995 | locus YER016W, strain bim1, hits give low values 0.971 | locus YER110C, hits give low values 1 | locus YER111C, strain swi4, hits give low values 0.984 | locus YER155C, strain BEM2 (second series), hits give low values 0.975 | locus YER155C, strain BEM2, hits give low values 1.01 | locus YER167W, strain BCK2, hits give low values 1.01 | locus YFR010W, strain ubp6, hits give low values 1.01 | locus YGL078C, strain dbp3, hits give low values 1.02 | locus YGL086W, strain mad1, hits give low values 1.01 | locus YGL167C, strain pmr1, hits give low values 1 | locus YGL173C, strain kem1, hits give low values 1 | locus YGL227W, strain vid30, hits give low values 0.977 | locus YGL240W, strain doc1, hits give low values 0.984 | locus YGL248W, strain PDE1, hits give low values 1.01 | locus YGL253W, strain hxk2, hits give low values 0.994 | locus YGR078C, strain PAC10, hits give low values 1 | locus YGR135W, strain pre9, hits give low values 1.02 | locus YGR252W, strain gcn5, hits give low values 1.02 | locus YHR013C, strain ard1, hits give low values 0.963 | locus YHR027C, strain rpn1, hits give low values 0.986 | locus YHR030C, strain SLT2, hits give low values 1.02 and 0.997 | locus YHR079C, strain IRE1 (second series), hits give low values 1.02 | locus YHR079C, strain IRE1, hits give low values 0.995 | locus YHR094C, strain hxt1, hits give low values 1.01 | locus YHR129C, strain ARP1, hits give low values 1.01 | locus YHR142W, strain chs7, hits give low values 0.999 | locus YHR200W, strain rpn10, hits give low values 1.03 | locus YIL066C, strain RNR3, hits give low values 1.02 | locus YIL073C, strain SPO22, hits give low values 1.15 | locus YIL125W, strain kgd1, hits give low values 1.01 | locus YIR030C, strain dcg1, hits give low values 1.02 | locus YJL092W, strain hpr5, hits give low values 0.996 | locus YJL095W, strain BCK1 (second series), hits give low values 0.983 | locus YJL095W, strain BCK1, hits give low values 1 and 0.972 | locus YJL115W, strain asf1, hits give low values 0.978 | locus YJL129C, strain trk1, hits give low values 0.955 | locus YJL134W, strain LCB3, hits give low values 1.01 | locus YJL154C, strain vps35, hits give low values 0.98 | locus YJL164C, strain tpk1, hits give low values 0.986 | locus YJL166W, strain qcr8, hits give low values 0.992 | locus YJL168C, strain set2, hits give low values 1.01 | locus YJL187C, strain SWE1 (second series), hits give low values 1.01 | locus YJL187C, strain SWE1, hits give low values 0.996 | locus YJR043C, strain POL32, hits give low values 1.02 | locus YJR066W, strain TOR1, hits give low values 0.967
